Screening results deposited in PubChem by National Center for Advancing Translational Sciences (NCATS).
This is one part of a sample in which hits are shown more often than they occur.
Tb PYK inh = qHTS of Trypanosoma Brucei Inhibitors; Potency, µM (highest dose often 76.8 µM), inactives show top-dose activity, negative = inhibition, hits mostly inhibitors; hit rate 0.12% among 410,000; TbPYK enzyme, Kinase-Glo Plus ATP luminescence, 45 min; note: potency is the fitted concentration of half-maximal effect; % is set by controls: 0 for no effect and ±100 for the full control effect; nearly all actives have a fitted effect of over 50% in size
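Luminescent Kinase-Glo Plus end-point after 45 min room-temperature reaction of T. brucei pyruvate kinase started with 130 uM ADP (final). Buffer TEA 50 mM pH 7.2 with KCl, MgCl2, BSA, Tween-20; titration-based qHTS with fitted concentration-effect curves.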
RE007 growth inh = qHTS Assay for Inhibitors of the HIV-1 protein Vpr | S. pombe RE007 Vpr strain, BacTiter-Glo ATP luminescence, 24 h | Potency, µM (series often up to 92.2 µM), inactives show at the top dose activity change, negative = less growth, most hits filed as inhibitors | hit rate 0.21% among 360,000; active = well fitted falling curve with a large enough effect; inconclusive = small, poorly fitted or top-dose-only effect; inactive = no such curve, though single readings can be large or run the other way; note: potency is the fitted concentration of half-maximal effect; % is set by controls: 0 for no effect and ±100 for the full control effect; nearly all actives have a fitted effect of over 50% in size
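Fission yeast RE007 carrying one integrated HIV-1 vpr copy, seeded at OD 0.01 in PMG+AL medium with 23 nL pinned compound. Grown 24 h at 30 degrees; viability read by BacTiter-Glo luminescence after 5 min.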
FBPA Giardia inh = qHTS Assay for Inhibitors of Fructose-1,6-bisphosphate Aldolase from Giardia Lamblia; hit rate 0.71% among 290,000; purified Giardia FBPA; Potency, µM (titrated, usually from 59.6 µM), without a hit: at the top dose activity, negative = inhibition, most hits filed as inhibitors; A8B2U2; AID 2451, 2010; note: potency is the fitted concentration of half-maximal effect; % is set by controls: 0 for no effect and ±100 for the full control effect; nearly all actives have a fitted effect of over 55% in size
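40 nM FBPA preincubated 10 min at RT with compound (up to 57.5 uM final), then substrate plus GAPDH/TPI/NAD/arsenate coupling and diaphorase/resazurin added. Fluorescence read after 20 min at RT, 525/598 nm.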
CHX counter = Cycloheximide Counterscreen for Small Molecule Inhibitors of Shiga Toxin | cell reporter, cycloheximide protein synthesis inhibition counterscreen | max response, % | hit rate 12% among 300,000; in the data active = max response mostly above about 13%, no sharp cut-off; inactive = mostly below about 14%; note: read at 38.3 µM for the half of the compounds with a filed dose; 0% is about no effect
LmPK inh = qHTS Assay for Inhibitors of Leishmania Mexicana Pyruvate Kinase (LmPK); Q27686; Potency, µM (highest dose often 57.5 µM), without a hit: at the highest dose activity change, negative = inhibition, most hits filed as inhibitors; AID 1721, 2009; purified LmPK, Kinase-Glo ATP luminescence, 1 h; hit rate 0.37% among 290,000; note: potency is the fitted concentration of half-maximal effect; % is set by controls: 0 for no effect and ±100 for the full control effect
Target sequence (Q27686 whole entry, looked up): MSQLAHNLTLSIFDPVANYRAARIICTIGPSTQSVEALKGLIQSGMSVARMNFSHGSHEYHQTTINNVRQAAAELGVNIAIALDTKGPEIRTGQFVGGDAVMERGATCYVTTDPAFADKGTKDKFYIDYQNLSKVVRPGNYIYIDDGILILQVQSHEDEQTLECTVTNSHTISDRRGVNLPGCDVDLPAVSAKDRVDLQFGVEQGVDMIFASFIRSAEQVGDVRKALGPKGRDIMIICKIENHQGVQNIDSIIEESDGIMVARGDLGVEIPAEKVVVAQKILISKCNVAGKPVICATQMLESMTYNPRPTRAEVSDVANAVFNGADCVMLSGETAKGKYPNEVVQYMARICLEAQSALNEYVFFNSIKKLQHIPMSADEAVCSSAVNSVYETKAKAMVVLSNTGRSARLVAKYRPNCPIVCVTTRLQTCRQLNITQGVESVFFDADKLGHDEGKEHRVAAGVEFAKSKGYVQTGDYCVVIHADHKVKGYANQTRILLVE
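0.1 nM LmPK, 0.5 mM PEP, 0.1 mM ADP; 50 mM imidazole pH 7.2, 7 mM MgCl2, 50 mM KCl; 1 h RT. Kinase-Glo luminescence readout, normalized to no-enzyme (full inhibition) and uninhibited wells.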
Shiga toxin inh = A qHTS for Small Molecule Inhibitors of Shiga Toxin. AID 2315, 2010. Vero cells, Shiga toxin protein synthesis inhibition reporter. inhibition, % at 38.7 µM. hit rate 9.2% among 290,000; in the data active = inhibition mostly above about 28%, no sharp cut-off; inactive = mostly below about 43%; note: 0% is about no effect
* hit, by the source's call; ? = inconclusive; nt = no result given; + = active, no number; [ ] = another dose, or the depositor's remark. Unless noted, calls come from the whole dose curve; as a rule, active = well fitted curve in the direction sought with a large enough effect; inconclusive = small, poorly fitted or top-dose-only effect, or another doubt; inactive = no such curve, though single readings can be large; an effect the other way counts as inactive or inconclusive.

SMILES	Tb PYK inh	RE007 growth inh	FBPA Giardia inh	CHX counter	LmPK inh	Shiga toxin inh
COc1ccccc1NC(=O)CSc1ccc(-c2ccccn2)nn1	-4%	3%	nt	13*	0%	19
CCC(NC(=O)CCCc1ccccc1)c1ccccc1 (configuration not stated)	-9%	nt	1%	-2	2%	0
CC(=O)N1N=C(c2ccc(Br)cc2)CC1c1ccc(Br)cc1 (configuration not stated)	-9%	3%	nt	nt	nt	nt
CCCCCn1nnnc1C1(C)CCC(=O)N1Cc1ccco1 (configuration not stated)	nt	12%	nt	nt	nt	nt
CCCCCC(=O)c1ccc(O)cc1O	-3%	2%	11%	32*	8%	49*
NS(=O)(=O)c1cccc(NC(=O)Cn2cc(C(F)(F)F)cc(Cl)c2=O)c1	-12%	-9%	-1%	-1	-1%	9
CCN(C(=O)COC(=O)CNC(=O)c1ccc(C)s1)c1ccccc1	1%	-2%	7%	2	-2%	2
COc1ccc2oc(C(=O)NCCN3CCOCC3)c(C)c2c1OC	3%	-3%	nt	61*	?	63*
COc1ccc2[nH]c(C(=O)NCCN3CCOCC3)cc2c1	-6%	0%	-5%	-1	1%	-4
Cc1cc(-c2nnc(CCC(=O)NCc3ccc(OC(F)(F)F)cc3)o2)no1	35%	-8%	3%	16*	3%	29
Cc1ccccc1NC(=O)/C(C#N)=C/c1ccc[nH]1	-14%	3%	10%	30*	3%	26
Cc1cc(C)c(C#N)c(Nc2ccc(F)cc2)n1	0%	-17%	7%	-1	-6%	-9
CC(=O)[C@H]1[C@H]([C@H](O)[C@H](O)CO)O[C@](O)(C(=O)O)C[C@@H]1O	4%	-5%	nt	nt	nt	nt
COC1C(O)C(CO)OC1n1cnc2c(NC3CCCCC3)ncnc21 (configuration not stated)	nt	nt	-3%	6	nt	-6
CCN(CC)S(=O)(=O)c1ccccc1/C=N\O	-4%	2%	-20%	29*	3%	46
Cc1c2ccccc2nc2c(F)c(N(C)C)c(F)c(F)c12	-16%	-22%	-20%	28*	-4%	23
CC(C)[C@H](NC(=O)c1ccccc1)C(=O)OCC(=O)c1ccccc1F	-4%	-8%	0%	16*	-2%	20
N/C(=N/OCC(=O)Nc1cccc2ccccc12)c1nonc1N	1%	-8%	-1%	-2	0%	-8
COc1ccc2nc(N3C(=O)CNC3=S)sc2c1	-30%	-20%	?	51*	?	50
O=C(Nc1cccc(Cl)c1)OCc1cnc(Cl)s1	0%	?	-6%	14*	0%	31
CC(C)(C)NS(=O)(=O)c1ccc(CCC(=O)Nc2ccc3c(c2)OCO3)cc1	-3%	-3%	-2%	-3	0%	-6
CCN1C=CC(=C2C(=O)c3ccccc3C2=O)C=C1	?	?	-14%	-9	13µM*	-32
O=C(c1ccco1)N1CCN(C(c2ccccn2)c2nnnn2C2CCCC2)CC1 (configuration not stated)	-8%	4%	3%	37*	-7%	86*
COc1ccc(N2CC(C(=O)OC(C)C(=O)c3ccccc3)CC2=O)cc1 (configuration not stated)	3%	2%	2%	-6	-8%	-6
CCCC(C(=O)Nc1cccc(S(=O)(=O)N2CCCC2)c1)c1ccccc1 (configuration not stated)	3%	5%	nt	nt	nt	nt
SMILES	Tb PYK inh	RE007 growth inh	FBPA Giardia inh	CHX counter	LmPK inh	Shiga toxin inh
CCOCCCNC(=O)c1ccc(Br)cc1	9%	7%	4%	26*	1%	57
O=C(CN1CCCC1)Nc1ccc(NC(=O)Nc2ccccc2)cc1	-3%	4%	-5%	39*	-1%	54*
Clc1ccccc1Cn1c(/C=C/c2ccco2)nc2ccccc21	-18%	32%	-9%	90*	-6%	132*
O=c1oc2cc(O)ccc2cc1-c1nc2ccccc2o1	-6%	-9%	nt	nt	nt	nt
C[C@H](NC(=O)C1CC(=O)N(c2ccc3c(c2)OCCO3)C1)C(=O)N1CCCCC1 (some centres not stated)	-4%	2%	nt	1	2%	21
COc1cccc(CN(C(=O)c2oc3ccccc3c2C)C2CCS(=O)(=O)C2)c1 (configuration not stated)	0%	nt	nt	nt	nt	nt
CC(=O)C1=C(C)OC(N)=C(C#N)C1c1cc2cc(C)c(C)cc2nc1Cl (configuration not stated)	-1%	18%	8%	31*	10%	+
Nc1nnc(SCCCC(=O)c2ccc(F)cc2)s1	0%	11%	0%	33*	-3%	+
CCn1c(=O)c(C(=O)Nc2ccccc2C)c(O)c2ccccc21	?	0%	4%	16	2%	+
Clc1ccc(Nc2ncnc3c2cnn3-c2ccccc2)cc1	1%	0%	?	42*	2%	58*
C=CCS(=O)(=O)c1nc2ccccc2s1	0%	-24%	-2%	44*	-8%	21
CN(C)Cc1c(O)ccc2cc(-c3nc4ccccc4n3C)c(=O)oc12	-4%	-10%	?	20*	3%	33
CCOc1ccc(-c2nnn(CC(=O)NCc3ccc(F)cc3)n2)cc1OCC	1%	6%	0%	-6	-1%	-13
CCOc1cccc(C(=O)Nc2ccc(N3CCCC3)cc2)c1	?	11%	-4%	17*	5%	48
CCc1nc2oc3ccccc3c(=O)c2c(=O)n1-c1ccccc1	4%	4%	-8%	44*	-4%	65*
COCCn1c(=S)[nH]c2sc3c(c2c1=O)CCC(C)C3 (configuration not stated)	?	0%	0%	-1	-5%	3
O=C(NCc1cccs1)c1csc2ccccc12	5%	2%	-1%	25*	3%	33
Cc1ccccc1NC(=S)NCc1cccn1C	-21%	1%	-3%	-5	2%	-11
COc1cccc(NC(=O)COC(=O)c2ccc3c(c2)OCCO3)c1	-2%	7%	nt	nt	nt	nt
Cc1ccc(N2CCN(c3nc4ccc(C(=O)c5ccccc5)cc4n4cnnc34)CC2)c(C)c1	5%[15.4 µM]	nt	nt	nt	nt	nt
CC(=O)N/N=C\c1cccc(OC/C=C/c2ccccc2)c1	-1%	-1%	nt	59*	0%	159*
Cc1cc(C)n(-c2ccc(N3CCOCC3)nn2)n1	-9%	10%	-3%	33*	-18%	57*
Cc1cccnc1NC(=O)Nc1cccc2ccccc12	-6%	-5%	-17%	13	-1%	-2
Cc1cc(C(=O)NCc2cccs2)cs1	9%	-5%	-12%	16	3%	41
Cc1nc(N)sc1-c1csc(Nc2ccccc2)n1	-5%	-27%	-23%	25*	-5%	52*
CS(=O)(=O)c1ccc2nc(NC(=O)C3CC(=O)N(c4ccc(F)cc4)C3)sc2c1 (configuration not stated)	-10%	22%	8%	-2	5%	-4
